Assay results from PubChem BioAssay AID1259415 (National Center for Advancing Translational Sciences (NCATS), 2018).
Values joined by “and” are separate entries in the source; they are usually repeats but may differ in a detail not shown here. Equal entries are not always repeated. In all, about 410,000 compounds went through this assay and about 18,000 (4.4%) were called active. Inconclusive results (about 7%) are left out. Rule as the data show it: active = activity change below about -60%; inconclusive = no clear call, values can overlap the other calls; inactive = above about -39%. For the sample, actives were picked, then their nearest neighbours and some compounds at random. More than one record can exist for a structure, and the calls need not agree.
% is scaled to controls: 0 for no effect and ±100 for the full control effect.

Experiment: qHTS Assay for inhibitors of the human cytomegalovirus (HCMV)
Conditions: HFF cells, HCMV-luciferase reporter, 72 h; at 57.5 µM; stronger effect = lower value
In short: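 After 16 h attachment at 37C, HFF cells received test compound and HCMV-luciferase (1 PFU/cell); reporter luminescence read 72 h later, data normalized against buffer-only and known inhibitor Salinomycin.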
With `Cc1nc(NC(CC(C)C)C(=O)O)c2nc(C)oc2n1` (stereo not drawn) the activity change, negative = inhibition was -6.81% (inactive).
In the case of `CCN(CC)c1ccc(NS(=O)(=O)c2cc(-c3cc(C)no3)ccc2C)c(C)c1`, the activity change, negative = inhibition was 0% (inactive).
With `COc1ccc(C2c3c(oc4ccccc4c3=O)C(=O)N2Cc2ccc3c(c2)OCO3)cc1` (stereo not drawn) the activity change, negative = inhibition was -4.99% (inactive).
With `COc1ccc2[nH]c3nc(SCC(=O)NC4CC4)nnc3c2c1` the activity change, negative = inhibition was 13.8% (inactive).
In the case of `Cc1ccnc(NC(=O)c2ccc(NC(=O)c3ccco3)cc2)c1`, the activity change, negative = inhibition was -84.7% (active).
With `Cc1cc(C)nc(-n2nc(C)cc2NC(=O)c2ccc(F)cc2F)n1` the activity change, negative = inhibition was -89.4% (active).
With `O=C(NC(=S)NC1CCSC1=O)c1ccccc1F` (stereo not drawn) the activity change, negative = inhibition was -2.85% (inactive).
With `Cc1ccc(-c2cnc(NCc3ccc(C(C)C)cc3)n2C)cc1` the activity change, negative = inhibition was -37.1% (inactive).
With `Cc1ccc2oc(=O)c3cnn(CC(=O)N4CCN(c5cccc(Cl)c5)CC4)c3c2c1` the activity change, negative = inhibition was -2.47% (inactive).
In the case of `Cc1ccc(NC(=O)Cn2cnc3nc4c(cc3c2=O)CCCC4)cc1Cl`, the activity change, negative = inhibition was 19.1% (inactive).
With `COc1ccc(CCNc2nc(-c3ccc(F)cc3)cc(C(F)(F)F)n2)cc1OC` the activity change, negative = inhibition was -24.7% (inactive).
In the case of `Cc1cc(C)c2oc(C(=O)Nc3ccc(S(=O)(=O)N(C)c4ccccc4)cc3)cc(=O)c2c1`, the activity change, negative = inhibition was -2.92% (inactive).
With `CCCCC(=O)OC1=CN(Cc2ccccc2)S(=O)(=O)c2ccccc21` the activity change, negative = inhibition was -6.62% (inactive).
With `CCOC(=O)c1c(NC(=O)c2ccc(S(=O)(=O)N(CC)CC)cc2)sc2c1CCCCC2` the activity change, negative = inhibition was 49.3% (inactive).
For `CCOc1ccc(S(=O)(=O)NCCC(=O)N2CCCCCCC2)cc1`, the activity change, negative = inhibition was -33.2% (inactive).
In the case of `Cc1ccc(S(=O)(=O)N2C[C@@H]3CCCC[C@@H]3[C@@H](C)[C@H]2c2cn(Cc3ccccc3)c3ccc(F)cc23)cc1`, the activity change, negative = inhibition was -65.2% (active).
In the case of `CCOC(=O)NN1C(=O)c2ccccc2NC1c1ccccc1O` (stereo not drawn), the activity change, negative = inhibition was 54.6% (inactive).
In the case of `CCc1c(Nc2ccccc2C)nc(N)[nH]c1=O`, the activity change, negative = inhibition was 90.6% (inactive).
With `COc1ccc(OC)c(NC(=O)CN2CCCN(Cc3cc(C)ccc3C)S2(=O)=O)c1` the activity change, negative = inhibition was 0% (inactive).
For `CCOC(=O)N1CCC(NC(=O)c2cnn(-c3cccc(C)c3)c2C2CCN(C(=O)OC(C)(C)C)CC2)CC1`, the activity change, negative = inhibition was 0% (active).
For `CCOc1ccc(C2CC(=O)c3c([nH]c(C(=O)OCc4ccccc4)c3C)C2)cc1` (stereo not drawn), the activity change, negative = inhibition was -87.7% (active).
In the case of `CCOC(=O)C1=C(c2ccccc2)Nc2ncnn2C1c1ccc(Cl)cc1` (stereo not drawn), the activity change, negative = inhibition was -113% (active).
In the case of `COc1ccccc1NC(=O)C1=C(C)Nc2nc(SCC(=O)c3ccc(C)cc3)nn2C1c1ccccc1C` (stereo not drawn), the activity change, negative = inhibition was -1.97% (inactive).
With `CCOc1ccc(C2C(C(=O)Nc3ccc(Cl)cc3)=C(C)Nc3nc(C(F)(F)F)nn32)cc1` (stereo not drawn) the activity change, negative = inhibition was -84.1% (active).
With `CC(=O)Nc1c(-c2ccc(C)cc2)nc2ccc(Cl)cn12` the activity change, negative = inhibition was 7.31% (inactive).
For `O=C(NC(c1ccc(Cl)cc1)c1cnccn1)C1CCN(Cc2ccc(Cl)cc2)CC1` (stereo not drawn), the activity change, negative = inhibition was 18.3% (inactive).
With `COc1ccccc1N1CCN(c2ncnc3onc(-c4cccc(Cl)c4)c23)CC1` the activity change, negative = inhibition was 10.1% (inactive).
For `CCC1=Nc2cc(C(=O)NCCCOC(C)C)ccc2Sc2ccc(C)cc21`, the activity change, negative = inhibition was -62.8% (active).
For `CN1CCN(Cc2nc3cc(NC(=O)COc4ccc([N+](=O)[O-])cc4)ccc3n2C)CC1`, the activity change, negative = inhibition was 18.6% (inactive).
With `COC(=O)c1ccc(S(=O)(=O)c2ccc(C(=O)OC)s2)s1` the activity change, negative = inhibition was 23.7% (inactive).
In the case of `Cc1cccc(N2CCN(C3=C(c4ccccc4)C(=O)c4ccccc43)CC2)c1C`, the activity change, negative = inhibition was -15.5% (inactive).
In the case of `Cn1ccnc1SCC(=O)Nc1ccc2c(c1)OCCO2`, the activity change, negative = inhibition was 147% (inactive).
For `COc1ccc(S(=O)(=O)c2cn(C)c3cc(N4CCCCC4)c(F)cc3c2=O)cc1`, the activity change, negative = inhibition was -2.52% (inactive).
With `CCn1c(CNC(=O)c2ccccc2)nnc1SCC(=O)N1CCN(c2ccccc2)CC1` the activity change, negative = inhibition was -25.6% (inactive).
In the case of `O=C(Nc1ccc(OC(F)(F)F)cc1)c1ccc2c(c1)no[n+]2[O-]`, the activity change, negative = inhibition was -88.8% (active).
For `CC[C@H](C)C(=O)N[C@H]1CCCN1C(=O)/C=C/c1ccccc1`, the activity change, negative = inhibition was -28.4% (inactive).
For `CCc1nnc2c3ccccc3nc(N3CCN(c4ccc(C)cc4C)CC3)n12`, the activity change, negative = inhibition was 2.29% (inactive).
In the case of `O=[N+]([O-])c1ccc(N2CCN(c3ccc(F)cc3)CC2)cn1`, the activity change, negative = inhibition was -16.4% (inactive).
In the case of `O=C(NC1CCCC1)N1CC(=O)N2[C@H](C1)[C@@H](c1ccc(Br)cc1)[C@@H]2CO`, the activity change, negative = inhibition was 13.9% (inactive).
In the case of `COc1cc(-n2c(C)nc3cc(C(=O)NCc4ccco4)ccc32)cc(OC)c1OC`, the activity change, negative = inhibition was 17.2% (inactive).
For `O=C(c1ccc2c(c1)N(Cc1ccccc1)C(=O)c1ccccc1S2(=O)=O)N1CCC(Cc2ccccc2)CC1`, the activity change, negative = inhibition was 4.82% (inactive).
In the case of `CCOC(=O)C1CCN(C(c2ccc(F)cc2)c2sc3nc(-c4ccco4)nn3c2O)CC1` (stereo not drawn), the activity change, negative = inhibition was 2.65% (inactive).
In the case of `Cc1c(CCNC(=O)c2ccc(C(F)(F)F)cc2)sc2nc(-c3ccc(F)cc3)nn12`, the activity change, negative = inhibition was 33.8% (inactive).
For `COc1ccc(C(CNC(=O)c2cc(S(=O)(=O)Nc3cccc(C)c3)ccc2C)N2CCCC2)cc1` (stereo not drawn), the activity change, negative = inhibition was -30.6% (inactive).
For `O=C(COc1ccccc1)OCc1cc(=O)n2nc(-c3cccs3)sc2n1`, the activity change, negative = inhibition was 24.1% (inactive).
For `NS(=O)(=O)c1ccc(CNC(=O)c2cnccn2)cc1`, the activity change, negative = inhibition was 8.17% (inactive).
In the case of `Cc1cccc(-n2c(SCC(N)=O)nc3c(c2=O)C2(CCCCC2)Cc2ccccc2-3)c1`, the activity change, negative = inhibition was -70.4% (active).
With `Fc1cccc(-c2nc3c(N4CCOCC4)nccc3[nH]2)c1` the activity change, negative = inhibition was 6.37% (inactive).
In the case of `COc1ccccc1NC1=NC(c2ccc(Cl)cc2)N=C(N)N1` (stereo not drawn), the activity change, negative = inhibition was -75.4% (active).
For `C/C(CCc1ccccc1)=N\NC(=O)c1ccc(CN2CCOCC2)cc1`, the activity change, negative = inhibition was -12.4% (inactive).
In the case of `O=C(c1cccc(Cl)c1)N1CCN(CCc2ccncc2)CC1`, the activity change, negative = inhibition was 14.9% (inactive).
For `CCN1CCN(C(=O)CN(C)S(=O)(=O)c2ccc3ccccc3c2)CC1`, the activity change, negative = inhibition was -9.61% (inactive).
For `CCC(=O)N1CCc2cc(S(=O)(=O)NC(CC(C)C)C(=O)NCCc3cccc(C)c3)ccc21` (stereo not drawn), the activity change, negative = inhibition was -11.4% (inactive).
In the case of `Cc1nc(CNS(=O)(=O)c2cc([N+](=O)[O-])ccc2C)cs1`, the activity change, negative = inhibition was 17.1% (inactive).
In the case of `COc1ccccc1CC(NC(C)=O)C(=O)NC1CCN(C(=O)Nc2ccccc2Cl)CC1` (stereo not drawn), the activity change, negative = inhibition was 0.54% (inactive).
With `CC(C)c1ccc(OCC(=O)N(Cc2ccc(N(C)C)cc2)C2CCS(=O)(=O)C2)cc1` (stereo not drawn) the activity change, negative = inhibition was 7.29% (inactive).
In the case of `Cc1cccn2c(=O)c(/C=C(\C#N)C(N)=O)c(N3CCCCCC3)nc12`, the activity change, negative = inhibition was -70.1% (active).
For `O=C(Nc1c(Br)cc2c(c1Br)Cc1cc([N+](=O)[O-])ccc1-2)C(Cl)Cl`, the activity change, negative = inhibition was -31.6% (inactive).
In the case of `CCOC(=O)c1cc2c(=O)n3ccccc3nc2n(CC(C)C)c1=NC(=O)c1c(-c2c(F)cccc2Cl)noc1C`, the activity change, negative = inhibition was -12.3% (inactive) and -65.2% (active).
With `Cc1ccsc1CN(C(=O)c1oc2ccc(Br)cc2c1C)C1CCS(=O)(=O)C1` (stereo not drawn) the activity change, negative = inhibition was 30.1% (inactive).
With `O=C(CCNC(=O)c1ccc(Br)cc1)Nc1cccc(S(=O)(=O)N2CCCCC2)c1` the activity change, negative = inhibition was -23.8% (inactive).
For `O=C(NCc1cccnc1)C(=O)NCC(c1cccnc1)N1CCN(c2ccccc2)CC1` (stereo not drawn), the activity change, negative = inhibition was 5.63% (inactive).
For `COc1ccc(NS(=O)(=O)c2ccc(N3CCOCC3)c(NC(=O)c3ccccc3Br)c2)cc1`, the activity change, negative = inhibition was 0% (inactive).
For `COc1ccccc1NC(=O)c1oc2ccccc2c1NC(=O)C(C)C`, the activity change, negative = inhibition was 0.436% (inactive).
In the case of `COc1ccc(CC(=O)Nc2ccc(-c3nc4ccccc4s3)c(C)c2)cc1`, the activity change, negative = inhibition was 52.5% (inactive).
In the case of `CCN(CC)S(=O)(=O)c1ccc(NC(=O)c2cccnc2Cl)c(NC(=O)c2cccnc2Cl)c1`, the activity change, negative = inhibition was -100% (active).
For `Cc1ccc(C(=O)N2c3ncnn3C3(CCCCC3)[C@@H]3CCCC[C@@H]32)cc1`, the activity change, negative = inhibition was -15.5% (inactive).
For `CCn1c(=O)c2cc(C(=O)NCCc3ccc(Cl)cc3)sc2c2ccccc21`, the activity change, negative = inhibition was -0.35% (inactive).
In the case of `Cc1ccc2nc3c(cc(C(=O)NC4CCCCC4)c(=N)n3C(C)C)c(=O)n2c1`, the activity change, negative = inhibition was -12.2% (inactive).
For `O=C(c1ccc(N2CCOCC2)c([N+](=O)[O-])c1)N1CCN(c2ccccc2F)CC1`, the activity change, negative = inhibition was -77.5% (active).
For `O=C(OCc1nc2ccccc2[nH]1)C1CCCCC1`, the activity change, negative = inhibition was 4.12% (inactive).
In the case of `Cc1ccc(-n2c3nc(=O)[nH]c(=O)c-3cc3c(Cl)cccc32)cc1`, the activity change, negative = inhibition was -14.6% (inactive).
In the case of `Cn1c(=O)c2c(nc(Oc3ccc(C#N)cc3)n2Cc2ccc(Cl)cc2Cl)n(C)c1=O`, the activity change, negative = inhibition was -9.46% (inactive).
For `CCOC(=O)c1ccc(NC(=O)CCS(=O)(=O)c2ccc3c(c2)oc(=O)n3C)cc1`, the activity change, negative = inhibition was 0.775% (inactive).
For `CCOc1ccc(CCNC(=O)Cn2nc(CC)n3c(cc4sc(CC)cc43)c2=O)cc1OCC`, the activity change, negative = inhibition was -8.37% (inactive).
With `CCN(CC)C(=O)CSc1nc2cc3c(cc2c(=O)n1CCCC(=O)NCc1ccc2c(c1)OCO2)OCO3` the activity change, negative = inhibition was -89.8% (active).
For `C/C(=N\NC(=O)c1cccnc1)c1ccc(-n2ccnc2)cc1`, the activity change, negative = inhibition was -16.6% (inactive).
In the case of `COc1ccccc1NC(=O)C1=C(C)Nc2ncnn2C1c1sccc1C` (stereo not drawn), the activity change, negative = inhibition was 18% (inactive).
In the case of `COC(=O)c1sc2ncccc2c1-n1c(C)ccc1C`, the activity change, negative = inhibition was -10.3% (inactive).
In the case of `Cc1cc2nnc(SCC(=O)N3CCN(c4ccccc4)CC3)n2c(N)n1`, the activity change, negative = inhibition was 2.88% (inactive).
For `COC(=O)[C@@]1(Cc2ccc(OC)cc2)[C@H]2c3cc(C(=O)N4CCCC4)n(Cc4ccc(OC(F)(F)F)cc4)c3C[C@H]2CN1C(=O)c1ccccc1`, the activity change, negative = inhibition was -18.9% (inactive).
In the case of `CCCNC(=O)c1ccc2c(c1)ncn2-c1ccc(C)cc1C`, the activity change, negative = inhibition was -6.25% (inactive).
For `CCOC(=O)c1c(NC(=O)Cc2coc3ccc(CC)cc23)sc2c1CCC2`, the activity change, negative = inhibition was 1.55% (inactive).
With `CCC(=C/c1sc2ccc3ccccc3c2[n+]1C)/C=C1\Sc2ccc3ccccc3c2N1C` the activity change, negative = inhibition was -100% (active).
In the case of `CN(C(=O)COc1ncnc2c1cnn2-c1ccccc1)C1CCCCC1`, the activity change, negative = inhibition was -21.9% (inactive).
For `CC(Sc1nnc(COc2ccccc2)n1-c1ccccc1)C(=O)O` (stereo not drawn), the activity change, negative = inhibition was -4.35% (inactive).
In the case of `CC(C)(C)OC(=O)N1CCC(c2c(C(=O)N3CCN(c4cccc(Cl)c4)CC3)cnn2-c2cccc(Cl)c2)CC1`, the activity change, negative = inhibition was 26.6% (inactive).
In the case of `O=C(COc1ccccc1F)Nc1ccc(C(=O)OCc2cc(=O)n3nc(C4CC4)sc3n2)cc1`, the activity change, negative = inhibition was 10.3% (inactive).
